37 molecules from ChEMBL document CHEMBL1157539, “Thousands of chemical starting points for antimalarial lead identification” (Nature, 2010) can be followed below.

This assay deals with Plasmodium falciparum. Put plainly: GSK_TCMDC: Inhibition of Plasmodium falciparum 3D7 in whole red blood cells, using parasite LDH activity as an index of growth. Test compounds present at 2uM. It is filed as functional.
As to `O=C(O)C(F)(F)F.c1ccc(CN2CCC(NCc3ccc(-c4ccc(CNC5CCCC5)cc4)cc3)CC2)cc1`, the Inhibition turned out to be 100%.

`Nc1ncc(-c2ccccc2)cc1/C=C/c1cccnc1` gave an Inhibition of 91%. `O=C(/C=C/c1ccc(Cl)c(Cl)c1)NCCCCCN1CCC(NS(=O)(=O)c2cc(Cl)cc(Cl)c2)CC1` yielded an Inhibition of 83%. As for `COc1ccc(C(=O)N2CCN(c3ccc([N+](=O)[O-])c(NC4CC4)c3)CC2)cc1Br`, the Inhibition amounted to 99%. `CC(CN1CCN(C)CC1)C(=O)Nc1ccc(-c2ccc(-c3nc4cc(F)ccc4[nH]3)cc2)cc1` (configuration not stated) came in with an Inhibition of 100%. The figure for `Br.Cc1ccc(OCCCON2C(=N)N=C(N)NC2(C)C)cc1C` is 96%; for `C=CCOc1ccc2ccccc2c1CNCCCCCCNCc1c(OCC=C)ccc2ccccc12.CS(=O)(=O)O` it is 100%.

With `Nc1ncc(-c2ccc(NC(=O)Nc3cc(C(F)(F)F)ccc3F)cc2)c(N)n1.O=C(O)C(F)(F)F`, the Inhibition is listed as 99%.

Take `Cl.NC1CCN(Cc2cccc(-c3ccc(-c4nc5cc(C(F)(F)F)ccc5[nH]4)cc3)c2)C1` (configuration not stated): the Inhibition worked out at 99%. Then `O=C(NC1CC1)c1ccc(Nc2nccc(-c3c(-c4cccc(NC(=O)c5c(F)cccc5F)c4)nn4ccccc34)n2)cc1`, with 94%; and `CC(C)CCN1CCC(Oc2ccc(NC(=O)c3cccs3)cc2Cl)C1.O=C(O)C(F)(F)F` (configuration not stated), with 94%. Regarding `Cn1nc(-c2ccc(CNC3CCc4ccccc43)cc2)c2cnc(NCCCN3CCCC3)nc21` (configuration not stated), the Inhibition was 92%. In the case of `Cl.N#Cc1ccc2c(c1)CCN(CCC1CCC(Nc3ncnc4ccccc34)CC1)C2` (configuration not stated), the Inhibition is 100%. For `CC(CN1CCN(C)CC1)C(=O)Nc1cccc(-c2ccc(-c3nc4ccccc4[nH]3)s2)c1` (configuration not stated), the Inhibition is on record as 97%.

On to `CC(=O)N(C)c1ccc(C(=O)Nc2cccc(-c3cccc(-c4nc5cccc(C)c5[nH]4)c3)c2)cc1`, for which the Inhibition is reported as 89%. `O=C(O)C(F)(F)F.O=[N+]([O-])c1cccc(CNCC2CCN(CC3CCCCC3)CC2)c1` returned an Inhibition of 90%. Regarding `CS(=O)(=O)CCNCc1nc(-c2ccc3c(=O)[nH]cnc3c2)cs1`, the Inhibition is 86%. For the molecule `Cc1[nH]c(C)c(-c2ccc(Oc3cccc(Cl)c3)cc2)c(=O)c1Cl`, the Inhibition was 99%. Take `CC(C)(CNC(=O)[C@H]1CCCN1)c1nc(-c2ccc(Cl)c(O)c2)c(-c2ccncc2)[nH]1.Cl`: the Inhibition amounted to 86%.

In turn, `CS(=O)(=O)N(c1ccccc1)c1cc(C(=O)N[C@@H](Cc2ccccc2)[C@H](O)CNC2CC2)cc(N2CCCC2=O)c1` registered an Inhibition of 100%. Consider `C=CCOC(=O)N1CCC(CNCc2cccc(-c3cccc(-c4nc5cccc(C)c5[nH]4)c3)c2)C1.O=C(O)C(F)(F)F` (configuration not stated), for which the Inhibition amounted to 100%.

Take `O=C1OC2(CCN(C(=O)c3ccc(-n4cnnn4)cc3)CC2)CN1Cc1ccc(Cl)c(Cl)c1`: the Inhibition is on record as 97%.

`CC(=O)Nc1ccc(C(=O)Nc2cccc(-c3cccc(-c4nc5cccc(C)c5[nH]4)c3)c2)cn1` showed an Inhibition of 100%.

Take `CN(C(=O)Nc1ccc(F)cc1)C1CCN(CCCCCNC(=O)/C=C/c2ccc(Cl)c(Cl)c2)CC1`: the Inhibition is on record as 89%. Molecule `O=c1cc(NCCCCNCc2cccc(Cl)c2)[nH]c2ccccc12` came in with an Inhibition of 98%. For the molecule `Cc1cc(OCC2CCN(c3ncc(C(=O)Nc4ccccc4)cc3Cl)CC2)ccc1F`, the Inhibition stood at 91%. `Cc1cc(N/N=C/c2ccccc2[N+](=O)[O-])c2ccccc2n1` gave an Inhibition of 100%. `Cc1ccoc1C(=O)Nc1cccc(-c2cccc(-c3nc4ccccc4[nH]3)c2)c1` returned an Inhibition of 85%. Take `Cc1ccc(C)c(Sc2ccc(NC(=O)CN3CCN(C(=O)c4ccco4)CC3)cc2)c1`: the Inhibition is recorded as 96%. In turn, `COc1c(C2CCN(CCCCNC(=O)c3noc(-c4ccc(C#N)cc4)n3)CC2)ccc2c1CCCC2` displayed an Inhibition of 99%. Molecule `O=[N+]([O-])c1ccc2c(-c3ccccc3)c(-c3ccccc3)n(O)c2c1` gave an Inhibition of 97%. Turning to `COc1ccc(NC(=O)c2c(NC(=O)c3cccs3)sc3c2CCCC3)cc1`, the Inhibition is given as 97%. Then `Br.CN(CCON1C(=N)N=C(N)NC1(C)C)c1ccccc1`, with 97%; and `COc1ccc(CN2CCC(CNC(C)c3cccc4ccccc34)CC2)cc1.O=C(O)C(F)(F)F` (configuration not stated), with 100%; and `CCNc1cc(C(=O)N[C@@H](Cc2ccoc2)[C@H](O)CNC(C)CCCC(C)C)cc(N2CCCCS2(=O)=O)c1.Cl` (some centres not stated), with 99%. Turning to `CN1N=C2c3ccccc3CCC2C1c1ccc(C#N)cc1` (configuration not stated), the Inhibition is given as 95%. Turning to `Clc1cccc(Cl)c1CCNCC1CCN(CC2CCCCC2)CC1.O=C(O)C(F)(F)F`, the Inhibition is 98%.
